The target in one test is Albumin (Bos taurus) (UniProt P02769). In words: compounds binding labelled BSA control protein – biochemical, small-molecule microarray, Alexa647 label, 635/667 nm fluorescence, artefact control for SMM control protein annotation, profiling panel (AID 1118).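 Also: score merges 667 nm emission intensity and signal-to-noise per printed compound spot.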 Particulars: BSA-A647 binding, fluorescence 635 nm, higher = more signal.
Test [1] can be described thus: probe aXIP binding to arrayed compounds – biochemical, NeuroSMM set, 635/667 nm fluorescence, primary screen (AID 1119).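 Also: probe is the protein aXip251-270 applied at 1 µg/mL to compound-printed slides; binding of probe to printed compounds measured as 667 nm fluorescence plus signal to noise.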 As to conditions: small-molecule microarray, higher = more signal, called active from +8 up or from −8 down.
Test [2] is described as follows: probe aNOTCH3 binding on compound microarray – biochemical, small-molecule microarray, 635/667 nm fluorescence, primary screen (AID 1120).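 Also: probe is a biotin-tagged antibody raised against NOTCH3 rather than NOTCH3 protein; score merges spot fluorescence near 667 nm with spot signal to noise.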 As to conditions: higher = more signal.
Test [3] is described as follows: probe aNOTCH2 binding on compound microarray – biochemical, small-molecule microarray, 635/667 nm fluorescence, primary screen (AID 1121).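 Also: score merges feature fluorescence read at 667 nm with its signal to noise.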 As to conditions: higher = more signal.
For test [4], the target named is Carbonic anhydrase 2 (Homo sapiens) (UniProt P00918). In words: compounds binding carbonic anhydrase 2 – biochemical, small-molecule microarray, Alexa647-labelled CAII, profiling panel (AID 1122). As to conditions: CAII-A647 binding fluorescence, higher = more signal.
The nature of test [5]: COS7 lysate on small-molecule microarray, probe aHis, 635 nm (AID 1123).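 Also: z-score combines 667nm fluorescence intensity with signal-to-noise per printed compound spot.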 Particulars: COS7 cell lysate, fluorescence, higher = more signal.
The nature of test [6]: probe aLAP1 signal on lysate-treated microarray – cell lysate, small-molecule microarray, COS7 lysate, primary screen (AID 1124).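 Also: lysate comes from COS7 cells expressing LAP1 and is applied at 0.3 µg/mL; score merges spot fluorescence near 667 nm with signal-to-noise over triplicate slides.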 As to conditions: probe aLAP1, fluorescence, higher = more signal.
A further test concerns Sam68 (KHDRBS1). Put plainly: compounds binding KHDRBS1 protein – biochemical, small-molecule microarray, 635 nm fluorescence, primary screen (AID 1125).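 Also: score merges 667 nm channel intensity with signal to noise over triplicate slides.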 Particulars: higher = more signal.
In test [7] the test system is Chordin-like protein 2 (CHRDL2). Put plainly: compounds binding chordin-like 2 – biochemical, small-molecule microarray, 635 nm fluorescence, primary screen (AID 1126).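 Also: printed compound slides probed with Chrdl2 protein at 4 µg/mL for 1 h at 4 C; score merges 667 nm emission intensity with signal to noise over three replicate slides.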 Particulars: fluorescence 635 nm, higher = more signal.
The target of test [8] is Concanavalin-A (Canavalia ensiformis) (UniProt P02866). Put plainly: compounds binding concanavalin A lectin – biochemical, small-molecule microarray, Alexa647 label, 635 nm, artefact control for SMM control protein annotation, primary screen (AID 1127).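 Also: z combines 667 nm emission intensity with signal-to-noise across three replicate slides.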 Particulars: ConA-A647 binding fluorescence, higher = more signal.
Chain of Concanavalin-A (Canavalia ensiformis) (P02866 whole entry, looked up): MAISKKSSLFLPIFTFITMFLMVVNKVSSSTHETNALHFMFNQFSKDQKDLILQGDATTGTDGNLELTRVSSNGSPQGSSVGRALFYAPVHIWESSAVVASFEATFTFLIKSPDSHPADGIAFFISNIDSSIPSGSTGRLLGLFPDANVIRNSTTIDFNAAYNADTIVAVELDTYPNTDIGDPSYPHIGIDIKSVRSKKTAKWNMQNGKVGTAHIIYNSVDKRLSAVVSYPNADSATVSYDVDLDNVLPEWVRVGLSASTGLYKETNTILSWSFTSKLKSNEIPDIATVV

Activity calls are given as the source filed them.

Chain of Albumin (Bos taurus) (P02769 whole entry, looked up): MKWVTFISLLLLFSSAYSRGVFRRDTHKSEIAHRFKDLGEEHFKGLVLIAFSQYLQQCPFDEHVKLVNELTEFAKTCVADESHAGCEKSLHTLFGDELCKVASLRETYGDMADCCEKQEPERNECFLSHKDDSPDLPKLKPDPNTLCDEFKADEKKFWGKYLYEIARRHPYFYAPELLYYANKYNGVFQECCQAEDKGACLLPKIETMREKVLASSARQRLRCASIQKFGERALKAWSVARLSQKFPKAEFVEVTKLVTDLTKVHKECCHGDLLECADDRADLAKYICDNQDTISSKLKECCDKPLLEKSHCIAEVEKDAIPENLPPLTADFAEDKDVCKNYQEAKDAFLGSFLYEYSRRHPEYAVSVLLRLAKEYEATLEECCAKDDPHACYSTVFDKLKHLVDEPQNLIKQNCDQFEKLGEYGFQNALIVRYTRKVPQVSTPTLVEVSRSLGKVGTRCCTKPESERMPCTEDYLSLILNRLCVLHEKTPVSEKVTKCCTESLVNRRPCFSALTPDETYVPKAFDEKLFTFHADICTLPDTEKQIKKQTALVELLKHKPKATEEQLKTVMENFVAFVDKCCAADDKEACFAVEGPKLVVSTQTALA

For `COCCOC(=O)N1C(=O)[C@@]2(c3ccccc31)[C@H](C(=O)Nc1nc3ccccc3s1)[C@H]1C(=O)O[C@H](c3ccccc3)[C@H](c3ccccc3)N1[C@@H]2c1ccc(OCCO)cc1`, the composite z-score in the test with Albumin (Bos taurus) was 0.735; in test [2] it was 0.127; in [3] it was -0.169; in test [4] it was 0.287; in test [5], 2.33; in test [6] it was 1.39. Further, the composite z-score with Sam68 (KHDRBS1) was 1.29; in test [7], 0.594; in test [8] it was 1.16. The composite Z-score in [1] is -0.533 (inactive).

As to `N#Cc1ccc(NN2C(C(O)C3CCCCC3)C=CC3C(=O)N(c4ccccc4)C(=O)C32)cc1` (stereo not given), the composite z-score with Albumin (Bos taurus) came to 0.919; in test [2], 0.459; in test [3], 0.0636; in test [4], 0.184; in test [5], 2.62; in [6], 0.236. Besides, the figures for the composite z-score (in the test on Sam68 (KHDRBS1); in [7]; in [8]) were 1.29, -0.915 and 1.21, respectively. In test [1], the composite Z-score is 0.417 (inactive).

In the case of `COc1ccccc1CN1C(=O)c2ccccc2[C@@H](C(=O)NCCN2CCOCC2)[C@@H]1c1ccc(CO)cc1`, the composite z-score with Albumin (Bos taurus) was 0.305; in [2] it was -0.0824; in test [3], -0.0548; in test [4], 0.769; in test [5], 1.29; in test [6] it was 1.08. Further, the composite z-score in the test with Sam68 (KHDRBS1) is 0.287; in test [7] it was -0.159; in test [8], -0.15. Besides, in test [1], the composite Z-score is -0.275 (inactive).

For `C=CCOC(=O)[C@@H]1[C@H]2C(=O)O[C@H](c3ccccc3)[C@H](c3ccccc3)N2[C@H](c2ccc(OCCOC(=O)[C@@H]3C[C@@H]4C(=O)N[C@@H](Cc5ccccc5)C(=O)N4[C@@H]3c3cccc(OCCO)c3)cc2)[C@@]12C(=O)Nc1ccc(I)cc12`, the composite z-score in the test with Albumin (Bos taurus) was -0.912; in [2], -0.0328; in [3], -0.0389; in test [4], 0.537; in test [5] it was 1.1; in test [6], 0.283. For the same compound, the composite z-score in the test on Sam68 (KHDRBS1) is 1.31; in test [7], 1.11; in test [8] it was 0.795. The composite Z-score in [1] is -0.292 (inactive).

In the case of `COC(=O)[C@@]1(Cc2ccccc2)N=C(c2ccc(OCCCO)cc2)O[C@H]1c1ccccc1N=[N+]=[N-]`, the composite z-score in the test with Albumin (Bos taurus) is -0.541; in test [2] it was 0.104; in [3], 0.114; in [4], 0.111; in test [5] it was 1.37; in [6], 0.863. In addition, the composite z-score in the test on Sam68 (KHDRBS1) is 1.06; in [7], 0.968; in [8], 0.649. Further, the composite Z-score in test [1] is 2.98 (inactive).

Take `COC(=O)[C@@]1(Cc2ccccc2)[C@H]2c3cc(C(=O)N4CCCC4)n(C)c3C[C@H]2CN1C(=O)c1ccccc1`: the composite z-score in the test with Albumin (Bos taurus) was 1.06; in [2] it was 0.347; in test [3] it was -0.138; in [4] it was 0.912; in test [5] it was 2.35; in test [6], 0.711. Besides, the composite z-score in the test with Sam68 (KHDRBS1) was -0.0981; in test [7] it was -1.18; in test [8] it was 1.07. Further, the composite Z-score in test [1] was 0.363 (inactive).

As to `COc1ccc(C(=O)Nc2cccc(CN3C(=O)[C@]4(O[C@H](CC(=O)N5CCC[C@H]5CO)[C@@H]([Si](C)(C)c5ccc(OC)cc5)[C@@H]4C)c4ccccc43)c2)cc1`, the composite z-score with Albumin (Bos taurus) is 0.114; in test [2], -0.0044; in test [3], -0.112; in [4] it was 0.485; in test [5], 1.79; in test [6] it was 0.276. Further, the composite z-score was 1.01 with Sam68 (KHDRBS1), 0.76 in [7] and 1.02 in test [8]. Besides, the composite Z-score in test [1] is 0.535 (inactive).

On to `COCCOC(=O)N1C(=O)[C@@]2(c3cc(C#CCNC(N)=O)ccc31)[C@H](c1ccc(O)cc1)N1[C@H](c3ccccc3)[C@H](c3ccccc3)OC(=O)[C@H]1[C@@H]2C(=O)Nc1nc2ccccc2s1`, for which the composite z-score in the test with Albumin (Bos taurus) is 0.0631; in test [2], 0.111; in [3], -0.0432; in test [4], 0.266; in [5], 1.17; in test [6], 0.243. For the same compound, the composite z-score in the test with Sam68 (KHDRBS1) was found to be 0.942; in test [7] it was 0.554; in test [8], 1.09. Further, the composite Z-score in [1] is -0.162 (inactive).

In the case of `COC(=O)[C@@]1(Cc2ccc(OC)cc2)[C@H]2c3cc(C(=O)N4CCCC4)n(Cc4ccccn4)c3C[C@H]2CN1C(=O)c1ccccc1`, the composite z-score in the test with Albumin (Bos taurus) came out at 0.939; in test [2] it was 0.277; in test [3], 0.246; in [4], 0.82; in [5], 1.55; in test [6], 0.285. Besides, the composite z-score in the test with Sam68 (KHDRBS1) was 1.31; in [7] it was -0.761; in test [8], 0.906. For the same compound, the composite Z-score in test [1] is -0.832 (inactive).

As to `NC(=O)NCC#Cc1ccc2c(c1)[C@]1(C(=O)N2)[C@H](C(=O)NC[C@H](O)c2ccccc2)[C@H]2C(=O)O[C@H](c3ccccc3)[C@H](c3ccccc3)N2[C@@H]1c1ccc(O)cc1`, the composite z-score is 0.496 in the test with Albumin (Bos taurus); 0.51 in [2]; 0.159 in test [3]; 0.501 in test [4]; 2.15 in [5]; 0.743 in test [6]. For the same compound, the composite z-score is 0.998 in the test with Sam68 (KHDRBS1), 0.395 in [7] and 1.13 in [8]. For the same compound, the composite Z-score in test [1] was 0.58 (inactive).

On to `COc1cc2c(cc1OC)CN(C(=O)[C@@H]1[C@H]3C(=O)O[C@H](c4ccccc4)[C@H](c4ccccc4)N3[C@H](c3ccccc3OCCO)[C@@]13C(=O)Nc1ccc(C#CCNC(N)=O)cc13)CC2`, for which the composite z-score in the test with Albumin (Bos taurus) is 0.301; in [2], 0.37; in test [3] it was -0.0251; in test [4] it was 0.377; in test [5], 2.65; in test [6], 1.15. The values for the composite z-score (with Sam68 (KHDRBS1); in test [7]; in test [8]) were 1.31, 0.981 and 1.11, respectively. Moreover, the composite Z-score in test [1] was 0.545 (inactive).

Values taken from PubChem BioAssay.
